# Screening data (PubChem BioAssay)
# Hits are enriched below; roughly 18% of the tested compounds scored in any of these assays.
# RORgamma inh = qHTS for inhibitors of ROR gamma transcriptional activity. actives 5.4% (n = 310,000). Nuclear receptor ROR-gamma (Mus musculus), P51450. Potency, µM (doses to about 53.6 µM), for inactives: at the highest dose activity change, negative = inhibition, usual class: inhibitors. Drosophila S2 Gal4-RORgamma UAS-luciferase reporter, 20 h. AID 2551, 2010; also: potency is read from the fitted curve at half-maximal effect; nearly all actives have a fitted effect of over 60% in size
# Target sequence (P51450 whole entry, looked up, the tested form may be a part): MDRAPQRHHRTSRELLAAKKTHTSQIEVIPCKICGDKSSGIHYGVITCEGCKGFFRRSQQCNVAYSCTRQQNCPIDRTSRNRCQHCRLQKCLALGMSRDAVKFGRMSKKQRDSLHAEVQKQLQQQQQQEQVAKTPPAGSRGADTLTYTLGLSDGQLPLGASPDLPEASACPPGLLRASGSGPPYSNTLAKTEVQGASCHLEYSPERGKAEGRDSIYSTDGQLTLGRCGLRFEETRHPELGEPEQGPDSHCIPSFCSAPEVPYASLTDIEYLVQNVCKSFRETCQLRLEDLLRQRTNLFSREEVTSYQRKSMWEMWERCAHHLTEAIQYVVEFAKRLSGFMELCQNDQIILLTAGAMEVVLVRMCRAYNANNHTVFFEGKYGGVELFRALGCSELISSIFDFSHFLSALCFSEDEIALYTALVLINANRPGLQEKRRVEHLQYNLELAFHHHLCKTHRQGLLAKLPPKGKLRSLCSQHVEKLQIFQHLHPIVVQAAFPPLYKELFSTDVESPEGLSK
#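 A Gal4/UAS one-hybrid system in insect cells: metallothionein-promoter Gal4–ROR gamma fusion plus Photinus luciferase reporter. Copper sulfate 700 uM final, 20 hr ambient incubation, luminescent detection after 10 min with reagent.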
# TDP1 cell noCPT = qHTS for Inhibitors of human tyrosyl-DNA phosphodiesterase 1 (TDP1): qHTS in cells in absence of CPT. DT40 Tdp1-/- hTDP1 cells, no CPT, ATP luminescence, 48 h. Potency, µM (highest dose often 46.2 µM), for the others: top-dose activity change, negative = growth inhibition, hits mostly inhibitors. actives 15% (n = 420,000). AID 686978, 2013; also: potency is read from the fitted curve at half-maximal effect; nearly all actives have a fitted effect of over 55% in size
#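 Compound effects on proliferation are scored in DT40 Tdp1-/-;hTDP1 cells in the absence of CPT. ATP levels (CellTiter-Glo luminescence) are recorded after a ≥48 hr, 37 °C incubation.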
# VP16 counter = VP16 counterscreen qHTS for inhibitors of ROR gamma transcriptional activity | Drosophila S2 Gal4-VP16 UAS-luciferase, luminescence, 20 h | Potency, µM (series often up to 53.6 µM), for the others: at the top dose activity, negative = inhibition, usual class: inhibitors | actives 3.5% (n = 310,000);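 also: Gal4-VP16 expression switched on by copper sulfate through the metallothionein promoter; potency is read from the fitted curve at half-maximal effect; nearly all actives have a fitted effect of over 50% in size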
# LDHA block = qHTS assay for inhibitors of human lactate dehydrogenase | activity change, % (values are at about 110 or 230 µM) | purified LDHA, NADH/diaphorase-resazurin fluorescence; stronger effect = lower value | actives 0.15% (n = 480,000); in the data active = activity change below about -30%; inconclusive = mostly about -25% to -30%;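 also: plate controls were DMSO wells for no effect and wells without enzyme for full effect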
#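 LDH5 2 nM; NADH 0.06 mM, pyruvate 0.2 mM; 200 mM Tris pH 7.4, EDTA, Tween-20; 5 min RT. Detection: diaphorase 0.133 mg/mL + resazurin 37 µM, fluorescence ex540/em590 at 0 and 20 min; normalized to enzyme-free and DMSO wells.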
# IL1B secr inh = qHTS for Inhibitors of Inflammasome Signaling: IL-1-beta AlphaLISA Primary Screen. THP-1 LPS/ATP IL-1B secretion, AlphaLISA, 16 h; stronger effect = lower value. activity change, % at 57.5 µM. actives 4.7% (n = 360,000). AID 743279, 2014; in the data active = activity change below about -50%; inconclusive = mostly about -30% to -49%
#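 THP-1 cells pretreated 1 hr with compounds (up to 57.5 uM final), then stimulated with LPS (250 ng/mL final) plus ATP (1.25 mM final); secreted IL-1B measured by AlphaLISA after 16 hr, decreased signal indicating inhibition.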
# TDP1 cell CPT = qHTS for Inhibitors of human tyrosyl-DNA phosphodiesterase 1 (TDP1): qHTS in cells in presence of CPT; AID 686979, 2013; Potency, µM (titrated, usually from 46.2 µM), for inactives: top-dose activity change, negative = growth inhibition, usual class: inhibitors; actives 12% (n = 420,000); chicken DT40 Tdp1-/-;hTDP1 cells + 20 nM CPT, ATP luminescence, 48 h; also: potency is read from the fitted curve at half-maximal effect; nearly all actives have a fitted effect of over 55% in size
#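 Chicken DT40 Tdp1-/- cells stably complemented with human TDP1 were seeded at 400 cells/well in medium containing 20 nM camptothecin, exposed to pin-transferred compounds, and grown at 37 °C for at least 48 hr. Viability was read as ATP luminescence.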
# Active calls of the source: *; ? = inconclusive; . = not tested or not shown; [ ] = remark or other dose. Unless noted, calls follow the shape of the dose curve; as a rule, active = well fitted curve in the direction sought with a large enough effect; inconclusive = small, poorly fitted or top-dose-only effect, or another doubt; inactive = no such curve, though single readings can be large; an effect the other way counts as inactive or inconclusive. Unless noted, % is scaled to controls: 0 for no effect and ±100 for the full control effect.
SMILES,RORgamma inh,TDP1 cell noCPT,VP16 counter,LDHA block,IL1B secr inh,TDP1 cell CPT
CNS(=O)(=O)Cc1ccccc1CNC(=O)c1cccc(F)c1,.,.,.,8,.,.
O=C1N(Cc2cccc(F)c2)CCCN1c1ccc(C(=O)N2CCc3ccccc32)cc1,.,.,.,0,.,.
COc1ccc2c(C)c(CCC(=O)O)c(=O)oc2c1,.,.,.,-8,.,.
O=C(COC(=O)c1cccs1)c1ccc(OC(=O)c2ccco2)cc1,.,.,.,-6,.,.
Cc1cccc(-n2c(SCC(=O)N3CC(=O)Nc4ccccc43)nc3ccccc3c2=O)c1,12%,23µM*,-6%,-10,?,?
Cn1c(SCC(=O)c2ccccc2F)nnc1C1CC1,?,-22%,11µM*,-2,-7,-29%
O=C(CCCn1c(=O)c2cccn2c2ccccc21)NCc1ccccc1Br,.,16µM*,.,0,.,?
CC(=O)c1ccc(N2CCN(C(=O)/C=C/c3ccc4ccccc4n3)CC2)cc1,25%,15µM*,2%,-8,53,?
NS(=O)(=O)c1ccc(-c2ccc(/C=N/NC(=O)c3ccccc3O)o2)cc1,3.5µM*,-25%,18µM*,4,?,?
Cc1cc2ccccn2c1C(=O)c1ccc(Cl)cc1,?,-24%,16µM*,-5,-25,-28%
CCCCn1c(-c2ccc(Cl)c(Cl)c2)nc2cc3[nH]c(=O)c(C(C)C)nc3cc21,37%,?,-2%,2,35,?
O=C(Nc1cc(Cl)cc(Cl)c1)C1CCC(=O)N1Cc1ccccc1Cl (stereo not given),?,?,16µM*,0,?,23µM*
Cc1ccc(-n2c(SCC(=O)N3CC(=O)Nc4ccccc43)nc3ccccc3c2=O)cc1C,8%,-25%,-2%,-11,0,?
Fc1ccc(/C=N/NC(=S)Nc2cccnc2)cc1F,-2%,?,1%,-5,-8,?
Cc1c(Cl)cccc1NC(=O)c1nn(C)c(=O)c2ccccc12,.,.,.,7,.,.
O=C(O)COc1ccccc1-c1ccccc1,4%,8%,-2%,-2,-1,4%
Cc1ccccc1C(=O)NNC(=S)NC(=O)c1cccs1,7.9µM*,18µM*,13µM*,-2,76,21µM*
CC(=O)Nc1ccc(/C=C(\C#N)C(=O)NC2CCCCC2)cc1,-2%,?,-10%,0,-86*,-9%
CC(C(=O)NCCS(=O)(=O)c1ccc(Br)cc1)S(=O)(=O)c1ccc(Cl)cc1 (stereo not given),34%,?,8%,-35*,-50*,-2%
O=C(COc1ccccc1)NCc1n[nH]c(=S)n1-c1ccccc1,-28%,-9%,10%,-2,-17,-4%
O=C1N=C2SCCN2/C1=C\c1ccc(Cl)cc1,-43%,?,16%,-5,-68*,-28%
Cc1ccc(S(=O)(=O)N(CC(=O)N2CCc3ccccc3C2)Cc2c(F)cccc2Cl)cc1,.,.,.,7,.,.
CCOc1ccc(C2=NC(c3ccncc3)=Nc3ccc(C)cc3N2)cc1OCC,.,18µM*,.,2,.,?
Cc1nn(Cc2ccccc2)c(Cl)c1/C=N/NC(=O)c1cccnc1,?,?,1%,-13,48,-2%
Cc1ccc(S(=O)(=O)N2[C@H](CC(=O)c3cccs3)OC[C@@H]2C(C)C)cc1,.,18µM*,.,-1,30,?
SMILES,RORgamma inh,TDP1 cell noCPT,VP16 counter,LDHA block,IL1B secr inh,TDP1 cell CPT
COc1cccc(NC(=O)C2CCN(S(=O)(=O)c3ccc4c(c3)NC(=O)CO4)CC2)c1,38%,?,0%,-2,-14,23µM*
CCCCOc1ccc(NC(=O)c2ccc(Cl)cc2)c2cccnc12,.,.,.,8,.,.
O=C(CCNc1cccc(C(F)(F)F)c1)c1ccco1,15%,16µM*,-5%,2,-3,21µM*
Cc1c(C)n(Cc2ccccc2)c2ccc(C(=O)NCCN3CCOCC3)cc12,-9%,-29%,13%,-5,7,?
COc1ccc2cc(C#N)c(SCC(=O)OCc3ccccc3)nc2c1,.,-19%,.,-1,.,-5%
CCc1nc2c(OCCn3cccc3)cccn2c1N(C)C(=O)CC(C)C,.,?,.,3,10,-24%
COC(=O)c1ccc(C2C(C(=O)OC)C(=O)CC(C)(O)C2C(=O)OC)cc1 (stereo not given),.,.,.,11,.,.
COc1ccc(OC)c(C2C(C(=O)c3ccco3)=C(O)C(=O)N2c2nc3ccc(C)cc3s2)c1 (stereo not given),.,.,.,2,.,.
C/C(Cn1nnc([N+](=O)[O-])n1)=N\NC(=O)c1ccncc1,?,21µM*,?,29,46,16µM*
O=C(NCc1ccc(F)cc1)c1cc(C2CCCCN2C(=O)c2ccccc2)on1 (stereo not given),.,?,.,-7,-2,?
O=C(NNC(=O)c1ccc2ccccc2c1O)c1ccccc1Cl,?,13µM*,2%,22,7,?
N=c1n(Cc2ccccc2)c2ccccc2n1CC(O)COc1ccccc1 (stereo not given),5%,6.5µM*,-21%,-3,-88*,7.3µM*
COc1cc(CNCc2ccc(C(=O)O)cc2)ccc1OCc1ccc(F)cc1,-26%,7%,5%,-8,-4,-14%
CC(=O)Oc1ccc(-c2ccc(C(=O)Nc3cccc(S(=O)(=O)N4CCOCC4)c3)cc2)cc1,28%,16µM*,-11%,-9,-119*,23µM*
CCCOC(=O)c1ccc(Nc2nc(C(=O)OCC)nc3ccccc23)cc1,.,.,.,-34*,.,.
CCC(C(=O)c1ccc(Cl)cc1)C(c1ccc(Cl)cc1)C(C(=O)OC)C(=O)OC (stereo not given),.,.,.,8,.,.
